Data published in PubChem BioAssay (NCI).
The panel holds about 83,000 compounds, 20% with a hit somewhere; the sample as a whole holds those more often.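 Values shown are percent growth following 48 h exposure of cells in 96-well plates to a single concentration of compound; below 10 was considered active.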 The source made the active and inactive calls.

Columns and labels:
Assay in all cases: NCI-60 one-dose screen, 48 h (100 = growth as untreated, 0 = no growth, -100 = all killed)
Conditions in all cases: 10 µM unless noted
NCI-H226 lung = tested on: NCI-H226 lung
NCI-H322M lung = tested on: NCI-H322M lung
HOP-62 NSCLC = tested on: HOP-62 NSCLC
NCI-H460 lung = tested on: NCI-H460 lung
NCI-H522 lung = tested on: NCI-H522 lung
A549/ATCC NSCLC = tested on: A549/ATCC NSCLC
786-0 renal = tested on: 786-0 renal
COLO 205 colon = tested on: COLO 205 colon
DU-145 prostate = tested on: DU-145 prostate
K-562 leukemia = tested on: K-562 leukemia
MALME-3M melanoma = tested on: MALME-3M melanoma
MDA-MB-231 breast = tested on: MDA-MB-231 breast
RXF 393 renal = tested on: RXF 393 renal
SF-268 CNS = tested on: SF-268 CNS
SF-295 CNS = tested on: SF-295 CNS
SF-539 CNS = tested on: SF-539 CNS
UACC-257 melanoma = tested on: UACC-257 melanoma
M14 melanoma = tested on: M14 melanoma

Measured: growth

O=C(NO)c1ccc(CNc2cccc3nc(C4CC4)n(-c4ccccc4)c(=O)c23)cc1
inactive: NCI-H226 lung 44.4% | NCI-H322M lung 37.7% | HOP-62 NSCLC 21.5% | NCI-H460 lung 22.6% | NCI-H522 lung 19.2% | A549/ATCC NSCLC 15.3% | 786-0 renal 24.8% | K-562 leukemia 11.2% | MALME-3M melanoma 36.7% | MDA-MB-231 breast 26.4% | SF-295 CNS 12.9% | UACC-257 melanoma 37.6% | M14 melanoma 18.4%
active: COLO 205 colon 8.11% | DU-145 prostate 3.14% | RXF 393 renal -18.7% | SF-268 CNS 7.14% | SF-539 CNS 9.38%

CC(=O)NC1C(O[C@H]2C[C@H]3[C@@H]4CC=C5C[C@@H](O)CC[C@]5(C)[C@H]4CC[C@]3(C)[C@H]2[C@H](C)C(=O)CCC(C)C)OCC(O)C1O (some centres undefined)
active: 786-0 renal 1.28% | K-562 leukemia 0.56% | RXF 393 renal -43.2% | SF-295 CNS -53.2% | SF-539 CNS -26.2% | UACC-257 melanoma -15.5% | M14 melanoma -22.2%
inactive: NCI-H226 lung 60.6% | NCI-H322M lung 81.3% | HOP-62 NSCLC 52% | NCI-H460 lung 22.9% | NCI-H522 lung 66.7% | A549/ATCC NSCLC 53.1% | COLO 205 colon 30.1% | DU-145 prostate 57.7% | MALME-3M melanoma 34.7% | MDA-MB-231 breast 59.9% | SF-268 CNS 31%

Cc1ccc2c(C)c3c(ccc4ccccc43)c[n+]2c1
active: MALME-3M melanoma -8.06%
inactive: NCI-H226 lung 83.7% | NCI-H322M lung 86.5% | HOP-62 NSCLC 45.7% | NCI-H460 lung 74.3% | NCI-H522 lung 74.2% | A549/ATCC NSCLC 41.7% | 786-0 renal 70.3% | COLO 205 colon 91.5% | DU-145 prostate 85% | MDA-MB-231 breast 72.7% | RXF 393 renal 104% | SF-268 CNS 31.5% | SF-295 CNS 36.4% | SF-539 CNS 72.8% | UACC-257 melanoma 69.2% | M14 melanoma 89%

c1ccc2oc(-c3cnc4nonc4n3)cc2c1
inactive: NCI-H226 lung 92.1% | NCI-H322M lung 87.7% | HOP-62 NSCLC 84.7% | NCI-H460 lung 95.8% | NCI-H522 lung 78.3% | A549/ATCC NSCLC 96.4% | 786-0 renal 103% | COLO 205 colon 103% | DU-145 prostate 114% | K-562 leukemia 103% | MALME-3M melanoma 105% | MDA-MB-231 breast 87.9% | RXF 393 renal 112% | SF-268 CNS 99.7% | SF-295 CNS 103% | SF-539 CNS 101% | UACC-257 melanoma 99.2% | M14 melanoma 106%

COc1ccc(-c2conc2-n2nc(-c3ccccc3)nc2-c2ccccc2)cc1
inactive: NCI-H226 lung 89.7% | NCI-H322M lung 97.6% | HOP-62 NSCLC 95.9% | NCI-H460 lung 120% | NCI-H522 lung 89.7% | A549/ATCC NSCLC 114% | 786-0 renal 107% | COLO 205 colon 112% | DU-145 prostate 119% | MALME-3M melanoma 105% | MDA-MB-231 breast 94% | RXF 393 renal 113% | SF-268 CNS 122% | SF-295 CNS 98.8% | SF-539 CNS 107% | UACC-257 melanoma 115% | M14 melanoma 98.6%

Cc1ccc(C)c(NC(=O)c2sc3c(=O)[nH]cnc3c2C)c1
inactive: NCI-H226 lung 106% | NCI-H322M lung 103% | HOP-62 NSCLC 80.8% | NCI-H460 lung 81.9% | NCI-H522 lung 64.9% | A549/ATCC NSCLC 74.6% | 786-0 renal 89.9% | COLO 205 colon 83.3% | DU-145 prostate 108% | K-562 leukemia 29.6% | MALME-3M melanoma 62.6% | MDA-MB-231 breast 97.4% | RXF 393 renal 90.1% | SF-268 CNS 101% | SF-295 CNS 73.3% | SF-539 CNS 94.2% | UACC-257 melanoma 94.5% | M14 melanoma 57.8%

C=C(COC(C)=O)[C@H]1CC/C(C)=C/CC/C(C)=C/CC[C@@]2(C)O[C@H]2C1
inactive: NCI-H226 lung 108% | NCI-H322M lung 102% | HOP-62 NSCLC 107% | NCI-H460 lung 106% | NCI-H522 lung 95.3% | A549/ATCC NSCLC 105% | 786-0 renal 96% | COLO 205 colon 148% | DU-145 prostate 109% | K-562 leukemia 100% | MALME-3M melanoma 93.5% | MDA-MB-231 breast 107% | RXF 393 renal 112% | SF-268 CNS 97.2% | SF-295 CNS 110% | SF-539 CNS 114% | UACC-257 melanoma 100% | M14 melanoma 106%
